The list is not random: actives were taken first. Their share in the collection is about 1.9%.
Epigenetic derep: Quantitative High-Throughput Screen for Regulators of Epigenetic Control; murine LDR cells, GFP reporter derepression, 30 h; Potency, µM (series often up to 53.9 µM), inactives show top-dose GFP activation, actives largely listed as activators; 280,000 tested, 0.2% active; active means well fitted activation curve with a large enough effect; inconclusive means small, poorly fitted or top-dose-only effect; further: potency means the concentration at half of the fitted maximal effect; % of control where 0% means no effect; nearly all actives have a fitted effect of over 60% in size
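Reporter derepression read as number of fluorescent GFP-positive objects, 20-120 um in size, counted by laser-scanning cytometer. Mouse LDR line with an epigenetically silenced CMV-GFP locus; compound incubation 30 h, 37 C.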
Menin MLL FP FL: qHTS Assay for Inhibitors Targeting the Menin-MLL Interaction in MLL Related Leukemias: Competition With Fluorescein Labeled MLL-derived Peptide. Fluorescence polarization, fluorescein-MLL peptide displacement from menin. FP activity change, % at 61.4 µM. 290,000 tested, under 10 active; active means well fitted curve in the direction sought with a large enough effect in the polarisation, not every such curve was filed as active; inconclusive means small, poorly fitted or top-dose-only effect, or effect the other way, or a change in a side signal; inactive means no such curve, though single readings can be large or run the other way; the % refers to the polarisation; further: % of control where 0% means no effect
PINK1 expr mod: A Quantitative High throughput Screen to Identify Chemical Modulators of PINK1 Expression | 410,000 tested, 0.2% active | Potency, µM (top dose mostly 76.6 µM), without a hit: at the highest dose activation (PINK1 increase), hits mostly activators | AID 624263, 2012 | PINK1 immunofluorescence, high-content cytometry, 24 h; active means well fitted activation curve with a large enough effect; inconclusive means small, poorly fitted or top-dose-only effect; cell line not stated here; further: potency means the concentration at half of the fitted maximal effect; % of control where 0% means no effect; nearly all actives have a fitted effect of over 65% in size
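Stable cell line, 250 cells/well, 12 h attachment; compounds pinned at 5 concentrations, 24 h; CCCP control. Fixed with nuclear dye, primary antibodies 12 h at 10 degrees C, secondary plus cell stain; laser-scanning cytometer read.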
ClpP mod: qHTS Assay for Activators of ClpP. ATP-dependent Clp protease proteolytic subunit (Bacillus subtilis (strain 168)), P80244. purified B. subtilis ClpP, FRET peptide cleavage, 20 min. Potency, µM (top dose mostly 57.5 µM), without a hit: top-dose activity change, negative = active. 340,000 tested, 1.9% active. AID 651965, 2013; active means well fitted falling curve with a large enough effect; inconclusive means small, poorly fitted or top-dose-only effect; inactive means no such curve, though single readings can be large or run the other way; further: potency means the concentration at half of the fitted maximal effect; the source files actives as falling curves though it sought activators and does not explain the sign; nearly all actives have a fitted effect of over 65% in size
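Purified B. subtilis ClpP, 10 microg/mL final in Tris/HCl pH8 with KCl, BSA, glycerol and Tween-20, cleaved an Abz/nitrotyrosine-quenched decapeptide. Fluorescence (ex 320, em 430) was read at 0 and 20 min at room temperature. Delta was normalized to 5.8 microM ADEP and DMSO/no-enzyme controls.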
CXXC DNA block: qHTS Fluorescence Polarization Assay for Inhibitors of MLL CXXC domain - DNA interaction; Histone-lysine N-methyltransferase 2A (Homo sapiens), Q03164; MLL-CXXC / FITC-HOXA9 DNA fluorescence polarization; Potency, µM (highest dose often 115 µM), inactives show at the top dose activity change, negative = inhibition, hits mostly inhibitors; 290,000 tested, 0.037% active; active means well fitted inhibition curve with a large enough effect in the polarisation, with a control signal flat, not every such curve was filed as active; inconclusive means small, poorly fitted or top-dose-only effect, or effect the other way, or a change in a side signal; inactive means no such curve, though single readings can be large or run the other way; the % refers to the polarisation; further: potency means the concentration at half of the fitted maximal effect
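Fluorescence polarization: 7 uM MLL-CXXC (stock) preincubated 5 min with compounds, then 50 nM fluorescein-HOX-A9 DNA (stock) added; 30 min ambient. Buffer 50 mM Tris-HCl pH 7.5, 50 mM NaCl, 1 mM DTT, 0.05% BSA.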
Menin MLL FP TR: qHTS Assay for Inhibitors Targeting the Menin-MLL Interaction in MLL Related Leukemias: Competition With Texas Red Labeled MLL-derived Mutant Peptide; Potency, µM (series often up to 61.6 µM), without a hit: at the highest dose FP activity change, negative = inhibition, most hits filed as inhibitors; O00255; AID 1768, 2009; Menin + Texas Red MLL mutant peptide, fluorescence polarization; 270,000 tested, 0.23% active; active means well fitted inhibition curve with a large enough effect in the polarisation, with a control signal flat, not every such curve was filed as active; inconclusive means small, poorly fitted or top-dose-only effect, or effect the other way, or a change in a side signal; inactive means no such curve, though single readings can be large or run the other way; the % refers to the polarisation; further: potency means the concentration at half of the fitted maximal effect; % of control where 0% means no effect
Target sequence (O00255 whole entry, looked up): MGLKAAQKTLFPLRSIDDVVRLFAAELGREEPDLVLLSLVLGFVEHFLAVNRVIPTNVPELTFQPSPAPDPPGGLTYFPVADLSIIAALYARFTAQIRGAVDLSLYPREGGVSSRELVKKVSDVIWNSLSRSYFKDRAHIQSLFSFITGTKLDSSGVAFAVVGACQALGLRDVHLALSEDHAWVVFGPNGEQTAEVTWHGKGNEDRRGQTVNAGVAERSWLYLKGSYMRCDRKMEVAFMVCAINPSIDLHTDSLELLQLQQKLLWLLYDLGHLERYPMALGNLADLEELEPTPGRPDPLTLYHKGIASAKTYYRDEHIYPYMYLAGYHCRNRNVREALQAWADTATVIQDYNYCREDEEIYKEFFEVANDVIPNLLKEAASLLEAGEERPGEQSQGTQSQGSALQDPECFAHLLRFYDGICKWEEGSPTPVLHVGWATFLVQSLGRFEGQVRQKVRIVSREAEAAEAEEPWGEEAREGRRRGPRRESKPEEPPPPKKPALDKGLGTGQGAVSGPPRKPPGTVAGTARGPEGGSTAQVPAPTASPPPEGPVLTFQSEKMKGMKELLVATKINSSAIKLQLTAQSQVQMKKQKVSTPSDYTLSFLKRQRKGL
* hit, by the source's call; ? = inconclusive; . = not tested or not shown; [ ] = another dose, or the depositor's remark.

SMILES	Epigenetic derep	Menin MLL FP FL	PINK1 expr mod	ClpP mod	CXXC DNA block	Menin MLL FP TR
CSc1nsc(SCC(=O)Nc2ccc(NC(C)=O)cc2)n1	.	-2	0%	.	18%	0%
C=C1NN(Cc2ccccc2)C(=O)N1c1ccc(OCc2ccccc2)cc1	.	.	-1%	0%	.	.
Cn1cnnc1Sc1ccc(CN2CCOc3ccc(C4=CCCCC4)cc3C2)o1	.	.	0%	.	.	.
CC(=O)N1CCN(c2ccc(NC(=S)NC(=O)c3ccc(C)c([N+](=O)[O-])c3)cc2)CC1	1%	-2	1%	32µM*	5%	.
COc1ccccc1-c1noc(-c2ccc(NC3CCCC3)c([N+](=O)[O-])c2)n1	-3%	.	-1%	1%	.	.
CC(C)Cc1nc2cc(NS(=O)(=O)N(C)C)cc(C(=O)N3CCOc4ccccc4C3)c2n1C	.	.	0%	.	.	.
COc1cc2cc(CN(Cc3cccnc3)C(=O)NCc3ccccc3)c(=O)[nH]c2cc1OC	-1%	0	-1%	25µM*	-11%	-28%
Cc1cc2ccccc2c(=O)n1CC(=O)NCc1ccco1	-2%	-3	-2%	?	-19%	0%
COc1cc(/C=C/C(=O)NCc2cccnc2)cc(OC)c1OC	-1%	0	0%	25µM*	7%	3%
Cn1ccnc1C1CCCCN1C(=O)CN1Cc2ccccc2OC(c2ccccc2F)C1 (configuration not stated)	.	.	0%	.	.	.
CC(NCC1COc2ccccc2O1)C1COc2ccccc2O1 (configuration not stated)	.	-1	-1%	.	2%	-25%
Cc1ncc2c(c1CNC(=O)CN1CCCC1)CCN(C(=O)c1ccc(F)cc1F)C2	.	.	-1%	.	.	.
Cc1cc(C)n(CC(O)COCc2ccccc2)n1 (configuration not stated)	10µM*	1	0%	1%	-4%	6%
COc1ccc(OC)c2c(C)cc(N3CCN(C(=O)c4ccc(F)cc4)CC3)nc12	0%	-1	0%	20µM*	2%	-18%
COCCn1c(C)cc(C2=NNC(=NC3CC3)SC2)c1C	-1%	-4	0%	1%	3%	-23%
Cc1[nH]c(=O)c(C#N)c2c1CCCC2	0%	-3	10%[38.3 µM]	28µM*	4%	-9%
COc1cccc(/C=C/C(=O)OCC(=O)Nc2cccc(S(=O)(=O)N3CCCCC3)c2)c1OC	-2%	2	7%	28µM*	4%	16%
CCCCCCc1cc2cc(C(=O)Nc3ccc(OC)cc3)c(=O)oc2cc1O	-1%	2	40µM*	0%	-1%	5%
COc1ccc(CNC(=O)CSc2ncc3c(n2)-c2cc(Cl)ccc2N(Cc2ccccc2)S3(=O)=O)cc1	3%	.	0%	-12%	.	.
C#CCSc1nnc(-c2cccc3ccccc23)o1	.	.	-2%[38.3 µM]	32µM*	.	.
O=c1c2c(nc3cc(-c4ccccc4Cl)[nH]n13)CCS2	-1%	?	5%	.	-11%	?
CNC(=S)N(Cc1ccco1)Cc1cc2cc3c(cc2[nH]c1=O)OCCO3	-1%	7	13%	?	-1%	10%
CCCc1c(C)c2ccc(OCC(C)=O)cc2oc1=O	1%	-1	-2%	3.2µM*	4%	-12%
Cc1ccc(CNC(=O)c2ccc(NC(=O)N3CCSc4ncccc43)cc2)cc1	-1%	.	0%	4%	.	.
COc1ccc2[nH]c(=O)c(CN(Cc3ccccc3)Cc3nnnn3CC3CCCO3)cc2c1 (configuration not stated)	0%	3	4%[38.3 µM]	28µM*	8%	-20%
CC(C)OCCCNC(=O)Cn1c(-c2cccs2)cc2cc(F)ccc21	0%	.	5%	4%	.	.
